Screening data from PubChem.
Sampled rows, rich in hits. Any-hit rate of the full collection: about 18%.
DT40 TDP1 CPT – DT40-hTDP1 cell growth loss with CPT | AID 686979 | Potency, µM (highest dose often 46.2 µM), without a hit: at the highest dose activity change, negative = growth inhibition, most hits filed as inhibitors | chicken DT40 Tdp1-/-;hTDP1 cells + 20 nM CPT, ATP luminescence, 48 h | 420,000 tested, 12% active; note: potency is the fitted concentration of half-maximal effect; nearly all actives have a fitted effect of over 55% in size
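Chicken DT40 Tdp1-/- cells complemented with human TDP1, 400 cells/well, exposed to compounds plus 20 nM camptothecin for at least 48 h at 37 C; viability read as ATP content by CellTiter-Glo luminescence.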
LDHA block – LDHA (human) enzyme inhibition | P00338 | purified LDHA, NADH/diaphorase-resazurin fluorescence; active compounds read low | activity change, % (values are at about 110 or 230 µM) | 480,000 tested, 0.15% active | AID 1347041; in the data active = activity change below about -30%; inconclusive = mostly about -25% to -30%;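 note: plate controls were DMSO wells for no effect and wells without enzyme for full effect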
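Enzyme activity of human lactate dehydrogenase 5 (2 nM; 0.06 mM NADH, 0.2 mM pyruvate, 5 min, RT) is measured via a resazurin/diaphorase fluorescence readout of residual NADH.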
IL-1B inflam inh – inhibitors of inflammasome signaling (IL-1 beta secretion). THP-1 LPS/ATP IL-1B secretion, AlphaLISA, 16 h; active compounds read low. activity change, % at 57.5 µM. 360,000 tested, 4.7% active. AID 743279; in the data active = activity change below about -50%; inconclusive = mostly about -30% to -49%
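THP-1 cells pretreated 1 hr with compounds (up to 57.5 uM final), then stimulated with LPS (250 ng/mL final) plus ATP (1.25 mM final); secreted IL-1B measured by AlphaLISA after 16 hr, decreased signal indicating inhibition.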
RORgamma inh – ROR gamma (mouse) transcription inhibition; Drosophila S2 Gal4-RORgamma UAS-luciferase reporter, 20 h; 310,000 tested, 5.4% active; AID 2551; Potency, µM (doses to about 53.6 µM), without a hit: at the highest dose activity change, negative = inhibition, actives largely listed as inhibitors; note: potency is the fitted concentration of half-maximal effect; nearly all actives have a fitted effect of over 60% in size
Target sequence (P51450 whole entry, looked up, the tested form may be a part): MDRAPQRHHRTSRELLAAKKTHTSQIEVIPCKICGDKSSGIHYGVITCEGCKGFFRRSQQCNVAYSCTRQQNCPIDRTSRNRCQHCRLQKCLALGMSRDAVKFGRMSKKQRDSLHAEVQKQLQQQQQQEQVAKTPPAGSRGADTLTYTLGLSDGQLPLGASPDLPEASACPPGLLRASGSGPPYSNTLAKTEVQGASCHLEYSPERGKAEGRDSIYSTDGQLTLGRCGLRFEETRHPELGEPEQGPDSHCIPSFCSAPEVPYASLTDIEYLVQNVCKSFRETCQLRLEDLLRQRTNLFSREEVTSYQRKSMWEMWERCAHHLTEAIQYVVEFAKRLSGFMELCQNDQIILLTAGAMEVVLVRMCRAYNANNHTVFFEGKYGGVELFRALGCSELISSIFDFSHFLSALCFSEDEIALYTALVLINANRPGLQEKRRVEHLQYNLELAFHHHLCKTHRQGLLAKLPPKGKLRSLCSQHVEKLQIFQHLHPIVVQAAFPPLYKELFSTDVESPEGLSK
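Stable Schneider cell line, Gal4 DNA-binding domain fused to ROR gamma, UAS-luciferase. Cmpd 1 hr RT → CuSO4 700 uM final → 20 hr RT → luciferase reagent 10 min → luminescence.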
TDP1 cell noCPT – qHTS for Inhibitors of human tyrosyl-DNA phosphodiesterase 1 (TDP1): qHTS in cells in absence of CPT; DT40 Tdp1-/- hTDP1 cells, no CPT, ATP luminescence, 48 h; Potency, µM (top dose mostly 46.2 µM), for inactives: at the top dose activity change, negative = growth inhibition, hits mostly inhibitors; 420,000 tested, 15% active; AID 686978, 2013; note: potency is the fitted concentration of half-maximal effect; nearly all actives have a fitted effect of over 55% in size
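Camptothecin absent (DMSO only). Human TDP1-complemented DT40 knockout cells, 400 cells/well, 37 °C for minimum 48 hr; ATP measured via CellTiter-Glo, 30 min dark incubation, luminescence.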
Gal4-VP16 FLuc – Gal4-VP16 reporter inhibition counter-screen; Drosophila S2 Gal4-VP16 UAS-luciferase, luminescence, 20 h; Potency, µM (series often up to 53.6 µM), inactives show at the highest dose activity, negative = inhibition, usual class: inhibitors; 310,000 tested, 3.5% active;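 note: Gal4-VP16 expression switched on by copper sulfate through the metallothionein promoter; potency is the fitted concentration of half-maximal effect; nearly all actives have a fitted effect of over 50% in size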
An asterisk follows results filed as active. Unless noted, calls come from the whole dose curve; as a rule, active = well fitted curve in the direction sought with a large enough effect; inconclusive = small, poorly fitted or top-dose-only effect, or another doubt; inactive = no such curve, though single readings can be large; an effect the other way counts as inactive or inconclusive. Unless noted, % is set by controls: 0 for no effect and ±100 for the full control effect.

`C[C@@H]1CN([C@@H](C)CO)C(=O)c2cc(NS(=O)(=O)c3cccs3)ccc2O[C@H]1CN(C)Cc1ccc(C(F)(F)F)cc1` gave DT40 TDP1 CPT inconclusive, LDHA block 1, IL-1B inflam inh -63* and TDP1 cell noCPT 26µM*.
Screening O=C(COC(=O)c1ccc(Cl)c(S(=O)(=O)N2CCCCCC2)c1)Nc1cc(F)ccc1F returned LDHA block -3.
`O=C(NCCC(=O)N1CCCC1)c1cc2ccccc2oc1=O` gave LDHA block -12.
`Cc1ccc(NC(=O)COC(=O)c2cccc(O)c2)c(Br)c1` gave LDHA block 2.
CC1CCN(CC(O)Cn2c3ccccc3c3ccccc32)CC1 (stereo not given) was read as DT40 TDP1 CPT -23%, LDHA block -3, IL-1B inflam inh -63*, RORgamma inh 3%, TDP1 cell noCPT inconclusive and Gal4-VP16 FLuc -7%.
Screening CCOc1c(/C=C/c2ccc3cccc(O)c3n2)cccc1OC returned LDHA block -24.
`CC1(c2nnc(-c3ccncc3)o2)CC(c2ccc(Cl)cc2)=NO1` (stereo not given) gave DT40 TDP1 CPT 21µM*, LDHA block -1, IL-1B inflam inh -10 and TDP1 cell noCPT 21µM*.
`O=C(Nc1ccc(Cl)cc1)N(Cc1cccs1)Cc1cccs1` gave DT40 TDP1 CPT 18µM*, LDHA block -2, IL-1B inflam inh -24, RORgamma inh inconclusive, TDP1 cell noCPT inconclusive and Gal4-VP16 FLuc 12%.
Screening COC(=O)C1CCCN1C(=O)COc1ccc(Cl)cc1Br (stereo not given) returned DT40 TDP1 CPT 18µM*, LDHA block -5, IL-1B inflam inh 8, RORgamma inh 2%, TDP1 cell noCPT inconclusive and Gal4-VP16 FLuc -16%.
Screening O=C1CSC(c2cccnc2)N1Cc1cccnc1 (stereo not given) returned DT40 TDP1 CPT 17%, LDHA block -10, IL-1B inflam inh 22, RORgamma inh -8%, TDP1 cell noCPT 5% and Gal4-VP16 FLuc -7%.
Screening CC(C)Cc1ccc(CN2C(C)C(=O)N(Cc3cn(Cc4ccco4)nn3)CCS2(=O)=O)cc1 (stereo not given) returned DT40 TDP1 CPT inconclusive, LDHA block -4, IL-1B inflam inh inconclusive and TDP1 cell noCPT inconclusive.
`COc1ccc(C(C)=O)cc1CSCc1coc(-c2ccc(Cl)cc2)n1` gave LDHA block 0.
For COc1ccc(F)cc1C(=O)CSc1nnc(C2CC2)n1C1CC1 the results were LDHA block 6.
Cc1nc2ccc(C(=O)NCC(C)(C)CN(C)C)cc2nc1C was read as LDHA block 2.
Screening O=C(c1ccco1)N1CCN(c2nc3c(F)cc(F)cc3s2)CC1 returned DT40 TDP1 CPT inconclusive, LDHA block -14 and TDP1 cell noCPT inconclusive.
`CCCCn1c2ccc(C)cc2c2nnc(SCCN3CCCCC3)nc21` gave DT40 TDP1 CPT inconclusive, LDHA block 1, IL-1B inflam inh -78*, RORgamma inh -35%, TDP1 cell noCPT 21µM* and Gal4-VP16 FLuc 0%.
Screening CC(C)(C)C1CCC(OC(=O)CN2CCOCC2)CC1 (stereo not given) returned DT40 TDP1 CPT -11%, LDHA block 0, IL-1B inflam inh 8, RORgamma inh -33%, TDP1 cell noCPT -5% and Gal4-VP16 FLuc 14%.
For Nc1ccc2nc(-c3ccc(N)c(Cl)c3)[nH]c2c1 the results were DT40 TDP1 CPT 6.5µM*, LDHA block 4, IL-1B inflam inh inconclusive, RORgamma inh -38%, TDP1 cell noCPT 8.2µM* and Gal4-VP16 FLuc inconclusive.
Screening Fc1ccccc1NC(=S)N1CCN(C/C=C/c2ccccc2)CC1 returned DT40 TDP1 CPT -24%, LDHA block -8, IL-1B inflam inh -23, RORgamma inh inconclusive, TDP1 cell noCPT inconclusive and Gal4-VP16 FLuc inconclusive.
For CC(=O)c1ccc(OCCCC(=O)Nc2ccc3c(C)cc(=O)oc3c2)cc1 the results were LDHA block 5.
CSc1ccccc1NC(=O)CN(C)CC(=O)Nc1ccccc1F was read as DT40 TDP1 CPT -4%, LDHA block -31*, IL-1B inflam inh -1, RORgamma inh -30%, TDP1 cell noCPT -25% and Gal4-VP16 FLuc 3%.
C/C(=N\Nc1ncc(Cl)cc1Cl)c1ccc2c(c1)OCO2 was read as DT40 TDP1 CPT -6%, LDHA block 0, IL-1B inflam inh 0, RORgamma inh 7.1µM*, TDP1 cell noCPT -25% and Gal4-VP16 FLuc inconclusive.
COC(=O)CNC(=O)C1Cc2ccccc2CN1S(=O)(=O)c1cccs1 (stereo not given) was read as DT40 TDP1 CPT -18%, LDHA block -6, IL-1B inflam inh -74*, RORgamma inh 22%, TDP1 cell noCPT -8% and Gal4-VP16 FLuc -4%.
Screening Cc1cc(=O)[nH]c(N/N=C/C=C/c2ccccc2)n1 returned DT40 TDP1 CPT 4%, LDHA block -2, IL-1B inflam inh -10, RORgamma inh 13µM*, TDP1 cell noCPT 1% and Gal4-VP16 FLuc -20%.
COCC(=O)OC/C(O)=C(\C#N)c1nc2ccccc2[nH]1 was read as DT40 TDP1 CPT 2.9µM*, LDHA block 10, IL-1B inflam inh -104*, RORgamma inh inconclusive, TDP1 cell noCPT 2.6µM* and Gal4-VP16 FLuc 2.8µM*.
Screening CCn1c(=O)c2cc(C(=O)NC3CCCCCC3)sc2c2ccccc21 returned DT40 TDP1 CPT 16µM*, LDHA block -2 and TDP1 cell noCPT 16µM*.
Screening Fc1ccc(C2C3=C(Nc4ncnn42)c2ccccc2OC3c2ccncc2)cc1 (stereo not given) returned DT40 TDP1 CPT 0%, LDHA block -2, IL-1B inflam inh -55*, RORgamma inh -19%, TDP1 cell noCPT inconclusive and Gal4-VP16 FLuc 0%.
`COc1ccc(NC(=O)Cc2cccc3ccccc23)c2cccnc12` gave LDHA block 13.
Screening CC(=O)O[C@@H]1CC2CCC1(C)C2(C)C (stereo not given in full) returned DT40 TDP1 CPT 0% and TDP1 cell noCPT -4%.
For COc1ccc(CC(N)c2csc(NC(=O)c3ccc(F)cc3)n2)cc1 (stereo not given) the results were DT40 TDP1 CPT inconclusive, LDHA block -17, IL-1B inflam inh -54* and TDP1 cell noCPT 23µM*.
For CCC(C)Sc1ccc([C@@H]2[C@H]3C(=O)N(C)C(=O)[C@H]3[C@]3(C(=O)OC)CCCN23)cc1 (stereo not given in full) the results were DT40 TDP1 CPT inconclusive, LDHA block 0, IL-1B inflam inh 28 and TDP1 cell noCPT 15µM*.
For COc1ccc(-c2c(N)nnc3c2[nH]c2ccccc23)cc1OC the results were DT40 TDP1 CPT inconclusive, LDHA block -8, IL-1B inflam inh -64*, RORgamma inh -3%, TDP1 cell noCPT 21µM* and Gal4-VP16 FLuc -11%.
Screening COc1cc2c(cc1NC(=O)C(C)OC(=O)c1ccc(S(=O)(=O)Nc3ccccc3Cl)cc1)oc1ccccc12 (stereo not given) returned DT40 TDP1 CPT 23µM*, LDHA block 1, IL-1B inflam inh 0, RORgamma inh -5%, TDP1 cell noCPT 18µM* and Gal4-VP16 FLuc 3%.
